Results taken from PubChem BioAssay AID493170 (National Center for Advancing Translational Sciences (NCATS), 2011).
Records with an inconclusive call do not appear. A number with no mark means an inactive call. The source made the active and inactive calls. The call rests on the fitted dose curve; in most records, active means well fitted inhibition curve with a large enough effect; inconclusive means small, poorly fitted or top-dose-only effect, or effect the other way; inactive means flat fitted curve, though single readings scatter.

biological target: Ubiquitin carboxyl-terminal hydrolase 2 (Homo sapiens) (UniProt O75604); assay: Ub-rhodamine 110 based assay for inhibitors Ubiquitin-specific Protease USP2a; conditions: USP2a Ub-rhodamine110 cleavage, fluorescence; series mostly up to 38.3 µM; activity change, negative = inhibition: at the top concentration; further: nearly all actives have a fitted effect of over 50% in size
Procedure, shortened: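 Kinetic fluorescence (485/531 nm) read each minute over 7 min after adding Ub-Rhod110 (150 nM final) to USP2a (5 nM final). The enzyme had 30 min RT exposure to compounds beforehand in Tris pH 8.0 buffer with CaCl2, CHAPS and beta-ME.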
On the % scale 0 is the no-effect control and ±100 the full control effect; potency means the concentration at half of the fitted maximal effect.

Ubiquitin carboxyl-terminal hydrolase 2 (Homo sapiens), sequence (O75604 whole entry, looked up): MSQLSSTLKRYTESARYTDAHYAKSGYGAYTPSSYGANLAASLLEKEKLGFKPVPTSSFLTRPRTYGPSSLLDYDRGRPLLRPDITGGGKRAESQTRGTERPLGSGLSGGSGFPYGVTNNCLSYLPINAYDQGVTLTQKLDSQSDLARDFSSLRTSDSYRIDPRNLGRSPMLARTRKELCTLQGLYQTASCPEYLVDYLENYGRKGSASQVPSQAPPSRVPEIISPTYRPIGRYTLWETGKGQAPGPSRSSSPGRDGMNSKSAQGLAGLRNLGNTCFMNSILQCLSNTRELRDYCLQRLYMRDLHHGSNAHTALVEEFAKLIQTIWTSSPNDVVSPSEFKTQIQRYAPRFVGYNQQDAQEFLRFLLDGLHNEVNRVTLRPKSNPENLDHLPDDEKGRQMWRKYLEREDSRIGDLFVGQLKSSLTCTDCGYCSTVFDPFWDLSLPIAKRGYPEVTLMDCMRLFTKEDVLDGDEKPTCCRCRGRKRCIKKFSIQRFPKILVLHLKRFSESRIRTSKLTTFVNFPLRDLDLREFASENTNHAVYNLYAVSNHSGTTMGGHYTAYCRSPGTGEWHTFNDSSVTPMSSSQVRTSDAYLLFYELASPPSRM

In the case of CCOC(=O)c1c(-c2ccc(C)o2)csc1NC(=O)COC(=O)c1ccc(NC(N)=O)cc1, the Potency is reported as 7.08 µM (active).
With C#CCOCCOCCOCCNc1nc(N2CCN(C(=O)CCCCCCCCCCNC(=O)[C@@H](CCSC)n3cc(CCO)nn3)CC2)nc(N2CCN(C(=O)CCCCCCCCCCNC(=O)[C@H](CCCN=C(N)N)n3cc(C[C@@H](C)CC)nn3)CC2)n1 the Potency was 10 µM (active).
With COc1cccc(OC)c1-c1nn2c(-c3cc(-c4ccccc4)n[nH]3)nnc2s1 the Potency was 6.31 µM (active).
For Cc1ccc(C)c(S(=O)(=O)N2CCN(C(=O)/C=C/c3ccco3)CC2)c1, the Potency was 10 µM (active).
For O=c1[nH]c(=S)[nH]c2c1C(c1ccc(Br)cc1)c1c([nH]c(=S)[nH]c1=O)O2, the Potency was 11.2 µM (active).
In the case of CCCCCCCCCCCCCCCC[N+](C)(C)CCN(Cc1ccc(OC)cc1)c1ncccn1, the Potency is reported as 11.2 µM (active).
For Cc1ccc([C@@H]2CC=C(C(=O)O)[C@H](c3ccc(C(C)(C)C)cc3)N2S(=O)(=O)c2ccc(C)cc2)cc1, the Potency was 10 µM (active).
In the case of CC(C)Oc1ccc(C(=O)Nc2ccc(N3CCCC3)cc2)cc1, the Potency is reported as 10 µM (active).
COc1ccc(/C=C2\SC(=O)N(CCC(=O)Nc3ccc(S(=O)(=O)Nc4nccs4)cc3)C2=O)cc1 was tested, and the Potency was 10 µM (active).
For Cc1noc(/C=C/c2ccco2)c1S(=O)(=O)N1CCC(C(=O)N(C)Cc2ccccc2)CC1, the Potency was 10 µM (active).

First: CCC(C)c1ccc(O)c(N)c1 (centres undefined)
Second: C[C@](N)(Cc1ccc(O)c(O)c1)C(=O)O
The “activity change, negative = inhibition” value of the first is lower: -10.2% for the first, -6.04% for the second.

Compared with Cc1ccc(-c2c(C)n([O-])c3c([n+]2=O)CCC3)o1, Cc1ccc(C2=[N+]([O-])C(C)N(O)C2(C)C)o1 (centres undefined) is higher in “activity change, negative = inhibition” value: -2.02% for the first, -1.97% for the second.

Going from COC(=O)c1ccc(NC(=O)CSC2=Nc3ccccc3C3CC=NN23)cc1 (centres undefined) to CCCC(=O)Nc1ccc(N2CCN(C(=O)c3cc4ccccc4o3)CC2)cc1, the “activity change, negative = inhibition” value rises from -25% to -17.7%.

Compared with CCOc1ccc(NC(=O)c2cccc(-n3cnnn3)c2)cc1, COc1ccc(OCC(=O)NCCNC(=O)c2cccnc2)cc1 is higher in “activity change, negative = inhibition” value: 1.58% for the first, 10.5% for the second.

First: OCCN(Cc1ccccc1)c1ncnc2sccc12
Second: COC(=O)N/N=C\c1cc(Br)ccc1OCc1ccccc1
The “activity change, negative = inhibition” value of the first is lower: -13.2% for the first, -10.6% for the second.

Compared with CC(C)CC(=O)Nc1cccc(-c2nc3ccccc3o2)c1, O=C(Nc1ccccc1)c1cc(Cl)nc2ccccc12 is lower in “activity change, negative = inhibition” value: 4.76% for the first, -4.81% for the second.

Going from Cc1noc(/C=C/NCc2cccnc2)c1S(=O)(=O)N(C)CC(=O)N1CCc2ccccc21 to COc1ccccc1C(=O)n1nc(-c2cccnc2)nc1NCc1ccccc1, the “activity change, negative = inhibition” value falls from -11.3% to -20.8%.

First: C#CCOCCOCCOCCNc1nc(N2CCN(C(=O)CCCCCCCCCCNC(=O)Cn3cc(CCCCCN)nn3)CC2)nc(N2CCN(C(=O)CCCCCCCCCCNC(=O)[C@H]([C@@H](C)CC)n3cc(CCCCCN)nn3)CC2)n1
Second: CC[C@]12c3[nH]c4cc(-c5ccco5)ccc4c3CCN1C(=O)[C@@H](CC(=O)NC/C=C(\C)CCC=C(C)C)C[C@@H]2C(=O)N1CCN(C(=O)C2CC2)CC1
The “activity change, negative = inhibition” value of the first is higher: -15.4% for the first, -21% for the second.

Compared with Cn1nc(CC(=O)NCc2ccc(F)cc2)c2ccccc2c1=O, COc1ccc(-n2c(O)c(/C=N/n3cnnc3)c3ccccc3c2=O)cc1 is lower in “activity change, negative = inhibition” value: -3.88% for the first, -3.98% for the second.

First: CC(C)OCCCNC(=O)CN1C(=O)CC(C)(C)S(=O)(=O)c2ccccc21
Second: O=C(O)CCn1c(C2CCCCC2)nc2ccccc21
The “activity change, negative = inhibition” value of the first is lower: -9.85% for the first, -1.41% for the second.

First: Cc1c(NC(=O)C2CCCN(S(=O)(=O)c3cnc[nH]3)C2)c(=O)n(-c2ccccc2)n1C (centres undefined)
Second: CC(=O)Nc1ccc(NC(=O)C2CCCN(S(=O)(=O)c3ccc(Cl)cc3)C2)cc1 (centres undefined)
The “activity change, negative = inhibition” value of the first is lower: -9.5% for the first, -9.2% for the second.

Compared with Cc1cc(N=Nc2ccc(C)c(N=Nc3cc(C)c(N)cc3N)c2)c(N)cc1N, COc1cc(C2C(C#N)=C(N)Oc3c2ccc2ccccc32)ccc1OCC(=O)Nc1cccc(C)c1 (centres undefined) is higher in “activity change, negative = inhibition” value: -17.5% for the first, -14.7% for the second.

Compared with CCCCC1NC(C(=O)O)CS1 (centres undefined), O=C(O)CP(=O)(c1ccccc1)c1ccccc1 is lower in “activity change, negative = inhibition” value: -4.19% for the first, -4.26% for the second.

Going from O=C(N/N=C1\CC(c2ccccc2)Oc2ccccc21)c1ccc(O)cc1 (centres undefined) to Cc1ccc(C(=O)N/C(=C/c2ccco2)C(=O)Nc2cccc(C(=O)O)c2)cc1, the “activity change, negative = inhibition” value rises from -26.4% to 1.46%.

For Cc1ccc(Nc2nc(N)nc(CN3CCN(C(=O)c4ccco4)CC3)n2)cc1Cl, the “activity change, negative = inhibition” value was -14.7%.
